Rows were chosen to be rich in hits. Some 21% of all compounds tested hit in one or more screens of this group.
Shiga inhibitor: blocks Shiga toxin action in Vero cells | Vero cells, Shiga toxin protein synthesis inhibition reporter | inhibition, % at 38.7 µM | 9.2% of 290,000 active; in the data active means inhibition mostly above about 28%, no sharp cut-off; inactive means mostly below about 43%; further: 0% is about no effect
Sm TGR block: S. mansoni TGR enzyme inhibition; purified TGR, DTNB reduction, TNB absorbance 405 nm; Potency, µM (doses to about 114 µM), for inactives: top-dose activity change, negative = inhibition, hits mostly inhibitors; 3% of 360,000 active; AID 485364; further: potency means the concentration at half of the fitted maximal effect; on the % scale 0 is the no-effect control and ±100 the full control effect; nearly all actives have a fitted effect of over 60% in size
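Kinetic colorimetric format: TGR-catalysed, NADPH-driven DTNB reduction monitored via TNB absorbance. Enzyme dispensed at 20 nM; compound exposure 15 min at room temperature before reaction start.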
NS1 inh: blocks influenza NS1 protein function; Potency, µM (titrated, usually from 46.1 µM), for inactives: top-dose activity, positive = more growth; 0.4% of 270,000 active; calls by dose curve; further: potency means the concentration at half of the fitted maximal effect; actives are rising curves; nearly all actives have a fitted effect of over 50% in size
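OD600 was taken as the measure of yeast growth restored by compound in an NS1-expressing S. cerevisiae strain. Cells had been washed out of glucose medium and diluted 1:100 into galactose -URA medium, pH 6.0.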
Pf growth 96h: inhibits malaria parasite growth, 96 h; P. falciparum luciferase reporter growth, 96 h; AID 504834; Potency, µM (titrated, usually from 28.7 µM), for inactives: at the highest dose activity change, negative = inhibition, usual class: inhibitors; 6.9% of 320,000 active; further: potency means the concentration at half of the fitted maximal effect; on the % scale 0 is the no-effect control and ±100 the full control effect
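Plates of compound plus infected erythrocytes (2% hematocrit, 0.05% parasitemia final) incubate 96 hours, 37 C, 5% CO2. Detection reagent added; reduced luminescence from the parasites' luciferase reporter flags inhibition.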
Pf growth 48h: inhibits P. falciparum growth in the first generation, 48 h | P. falciparum luciferase growth in erythrocytes, 48 h | Potency, µM (top dose mostly 28.7 µM), inactives show top-dose activity change, negative = inhibition, most hits filed as inhibitors | 5.9% of 310,000 active; further: potency means the concentration at half of the fitted maximal effect; on the % scale 0 is the no-effect control and ±100 the full control effect
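Read-out is firefly luciferase luminescence from an integrated reporter in P. falciparum, so falling signal marks reduced parasite growth. Infected erythrocytes were at 2% hematocrit and 0.1% parasitemia (final) in Albumax-supplemented RPMI 1640.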
CHX counter: affects cycloheximide protein synthesis inhibition readout, counter-screen; cell reporter, cycloheximide protein synthesis inhibition counterscreen; max response, %; 12% of 300,000 active; in the data active means max response mostly above about 13%, no sharp cut-off; inactive means mostly below about 14%; further: read at 38.3 µM for the half of the compounds with a filed dose; 0% is about no effect
Numbers without * were called inactive; i = inactive; ? = inconclusive; . = not tested or not shown; + = active, no number; [ ] = remark or other dose. Unless noted, the call rests on the fitted dose curve; in most records, active means well fitted curve in the direction sought with a large enough effect; inconclusive means small, poorly fitted or top-dose-only effect, or another doubt; inactive means no such curve, though single readings can be large; an effect the other way counts as inactive or inconclusive.

SMILES	Shiga inhibitor	Sm TGR block	NS1 inh	Pf growth 96h	Pf growth 48h	CHX counter
Nc1ncnc(Nc2ccc(F)cc2)n1	31	-5%	5%	6%	9%	10
COc1ccc(-n2c(C)cc(C3=NNC(=NC4CC4)SC3)c2C)cc1	85*	-11%	.	-23%	?	40*
CC(C)(C)C(=O)Nc1nnc(SCc2ccc(F)cc2)s1	42	-18%	0%	-40%	.	22*
COc1ccc(C(=O)/C=C/c2ccc(F)cc2)c(OC(=O)c2ccc([N+](=O)[O-])cc2)c1	21	-2%	-1%	-30%	0%	23*
Cc1ccsc1C(=O)OCC(=O)NCCC1=CCCCC1	35	-6%	-1%	i	28%	22*
COc1ccc(C(=O)Nc2cccc(-c3nnc(-c4ccco4)o3)c2)cc1	57	-8%	-17%	.	.	31*
Cc1cc(NC(=O)CSc2ccc3nnc(-c4ccc(Cl)cc4)n3n2)no1	-12	0%	-8%	20%	.	-5
CCN(c1cccc(C)c1)S(=O)(=O)c1nnc(NC(=O)c2ccccc2Cl)s1	.	79µM*	.	.	.	.
Cc1ccc(C)c(N2N=C(C(=O)OCc3nnc(-c4cccs4)o3)CCC2=O)c1	.	1%	.	13%	-12%	.
CC(=O)N1CCC(=NNC(=O)c2cc3ccccc3cc2O)CC1	-5	-1%	21%	-3%	?	7
CC(=O)C1=C(C)OC(N)=C(C#N)C1c1ccncc1 (stereo unspecified)	-14	43%	9%	-23%	-18%	-1
N#Cc1c(-c2ccc3c(c2)OCO3)ccn2nc(-c3cccc(C(F)(F)F)c3)nc12	-5	4%	8%	-15%	108%	4
COc1ccccc1CNC(=O)CCN1C(=O)c2ccccc2C1=O	-5	-23%	2%	61%	29%	-2
Cc1cccc(C(=O)n2nc(-c3cccnc3)nc2NCc2ccc(F)cc2)c1	.	2%	.	.	.	.
Cc1cc(O)cc(=O)n1Cc1ccco1	-18	0%	9%	?	30%	-2
NC(N)=NS(=O)(=O)c1ccc(NC(=S)NC(=O)c2ccc(Br)cc2)cc1	-4	-35%	0%	-28%	2%	-1
Cc1cccc(OCC(=O)Nc2ccc3c(c2)OCCO3)c1	111*	4%	-37%	2%	151%	62*
Cc1cc(C(=O)NNC(=S)Nc2ccccc2)nn1C	61*	.	3%	87%	75%	14
Cc1nnc(SCc2nnc(-c3cccs3)o2)s1	35	7%	.	39%	37%	37*
COc1cc(C=C2C(=O)NC(=O)NC2=O)ccc1OCc1ccc([N+](=O)[O-])cc1	102*	25µM*	.	-3%	25%	59*
C=CCn1c(O)c(N=NC(=S)Nc2ccccc2F)c2ccccc21	-7	4%	.	-11%	?	14
COc1ccc(C2=C(Nc3ccc(C)cc3C)c3ccccc3C2=O)cc1	.	-18%	.	.	.	.
CN(C)CC(C)(C)CN1c2ccccc2Sc2ccccc21	.	.	-2%	.	.	.
CCN(CC)C(=O)c1nn(-c2ccc(OC)cc2)c(=O)c2c(N)scc12	-6	.	.	.	.	-5
CC(=O)c1nn(-c2cccc(Br)c2)cc1C(=O)c1ccco1	24	2%	5%	-16%	-3%	-1
SMILES	Shiga inhibitor	Sm TGR block	NS1 inh	Pf growth 96h	Pf growth 48h	CHX counter
Cc1cccc(N2C(=O)N(Cc3cccc(C#N)c3)c3ccccc3S2(=O)=O)c1	.	0%	.	.	.	.
O=C(Nc1ccc(Cl)c(Cl)c1)N1CC=CCC1	86*	0%	-128%	74%	273%	33*
Cc1c(Cl)cccc1NC(=O)c1ccc2c(c1)CCN2S(=O)(=O)c1ccccc1	.	1%	.	.	.	.
COc1ccc(CCNC(=O)c2c(C)oc3ncn(CC(C)C)c(=O)c23)c(OC)c1	.	3%	.	.	.	.
Nn1c(SCC(=O)Nc2cccc(C(F)(F)F)c2)nncc1=O	-2	4%	?	-1%	?	-2
Cc1nc(-c2nc(-c3c(C(=O)NN)noc3C)cs2)cs1	66*	-2%	.	259%	204%	28*
Cc1nc2nc(SCC(=O)NCCCN3CCCC(C)C3)nn2c(C)c1Cc1ccccc1Cl (stereo unspecified)	-5	-7%	-5%	31%	13µM*	-3
Cc1n[nH]c(C)c1S(=O)(=O)N1CCc2ccccc2C1	5	-2%	3%	10µM*	-19%	-6
COc1cc(N(Cc2ccccc2)Cc2ccccc2)c2ncn(C(C)C)c2c1	.	3%	.	7.4µM*	5.9µM*	.
O=C(Cn1c(=O)c2c(ncn2C2CCCC2)n(Cc2ccccc2)c1=O)N1CCc2ccccc21	-14	-13%	?	37%	5.9µM*	-3
O=C(Nc1nc(-c2ccccc2)cs1)Nc1ccc(F)cc1F	59*	53%	.	-14%	21%	28*
CCOC(=O)C1=C(C)N=c2s/c(=C/c3ccc(OCC(=O)O)cc3)c(=O)n2C1c1cc(OC)c(OC)c(OC)c1 (stereo unspecified)	.	2%	?	0.74µM*	1µM*	-1
O=C(Nc1ccc(N2CCCC2)cc1)c1ccc2ccccc2c1	+	6%	?	?	302%	49*
Cc1ccc(NS(=O)(=O)c2ccc(-n3cccn3)cc2)nc1	-5	-18%	-10%	?	-10%	2
COc1ccccc1NC(=O)c1c(NCc2sccc2C)sc2c1CCCCC2	.	11µM*	.	.	.	.
CCC1(c2ccc(O)cc2)NC(=O)N(C)C1=O (stereo unspecified)	-13	.	.	.	.	-1
COC(=O)c1ccccc1NC(=O)c1nn(C)c2c1COc1ccccc1-2	.	7.1µM*	.	.	.	.
Cc1ccc(-c2cc(C(=O)N(C)CC(=O)Nc3ccccc3Br)c3ccccc3n2)o1	.	16µM*	.	?	?	.
CCOc1ccc2[nH]c(=O)c(C(c3nnnn3C3CCCCC3)N3CCN(C)CC3)cc2c1 (stereo unspecified)	-3	?	7%	?	-10%	-4
Cc1cccc(CCNC(=O)COc2cc(=O)n(C)c3ccccc23)c1	2	-3%	.	10µM*	-11%	-7
Cc1cc(C(=O)OCC(=O)N2c3ccccc3CC2C)c(C)o1 (stereo unspecified)	36*	25µM*	-1%	-2%	?	12
Cc1ccc(/C=N/NC(=O)c2ccc3c(c2)OCCO3)s1	55*	2%	-31%	56%	203%	38*

High-throughput results from PubChem BioAssay.
